# From PubChem BioAssay (NCATS)
# Several values for one entry are separate records, joined by “and”; a condition that tells them apart may be missing. Equal values may be shown once. A number with no mark means an inactive call. Inconclusive results are not listed. Entries that show only a call come without a potency. Activity calls are given as the source filed them. Unless noted, calls come from the whole dose curve; as a rule, active = well fitted curve in either direction with a large enough effect (not every such curve was filed as active); inconclusive = small, poorly fitted or top-dose-only effect, or another doubt; inactive = flat fitted curve, though single readings scatter.
# Key:
# [1] = AP1 Signaling Pathway (AID 357)
# How it was run: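 AP-1-bla ME-180 cells with beta-lactamase reporter under AP-1 response element, stimulated with EC50 EGF; compounds titrated, 5 hours at 37 degrees Celsius. CCF4 read at 460/530 nm ratio; positive and negative modulators judged by AC50.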
# [2] = NFAT Signaling Pathway (AID 444); settings: Jurkat NFAT-bla M1, carbachol, beta-lactamase ratio, 5 h;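 note: carbachol stimulus at about its EC50 of 1 µM final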
# How it was run: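 Read-out: CCF4 FRET ratio (460 nm/530 nm) after 1 h RT dye loading, used for %activity and AC50 from titration series. Cells: Jurkat NFAT-β-lactamase/M1 line, treated with compound plus 1 uM carbachol for 5 h, 37 °C.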
# [3] = Stat Signaling Pathway (AID 446);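 note: ME-180 cervical cancer cells given 40 pM IL-6 alongside compound; SIE-controlled beta-lactamase reporter measured as 460/530 nm FRET emission ratio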
# How it was run: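 Screening format detects activators and inhibitors alike: ME-180 SIE-bla cells stimulated at 40 pM IL-6 for 5 hrs with compound, then dual-emission beta-lactamase read at 405 nm excitation.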
# [4] = biological target: Glucocorticoid receptor (Homo sapiens) (UniProt P04150); test: GR-GFP Redistribution (AID 450;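 active = compounds whose dose series gives a full or clear partial fitted curve of increased nuclear translocation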; note: potency is the fitted concentration of half-maximal effect); settings: U2OS GR-GFP nuclear translocation, laser cytometry, 2 h
# Sequence of Glucocorticoid receptor (Homo sapiens) (P04150 whole entry, looked up, the tested form may be a part): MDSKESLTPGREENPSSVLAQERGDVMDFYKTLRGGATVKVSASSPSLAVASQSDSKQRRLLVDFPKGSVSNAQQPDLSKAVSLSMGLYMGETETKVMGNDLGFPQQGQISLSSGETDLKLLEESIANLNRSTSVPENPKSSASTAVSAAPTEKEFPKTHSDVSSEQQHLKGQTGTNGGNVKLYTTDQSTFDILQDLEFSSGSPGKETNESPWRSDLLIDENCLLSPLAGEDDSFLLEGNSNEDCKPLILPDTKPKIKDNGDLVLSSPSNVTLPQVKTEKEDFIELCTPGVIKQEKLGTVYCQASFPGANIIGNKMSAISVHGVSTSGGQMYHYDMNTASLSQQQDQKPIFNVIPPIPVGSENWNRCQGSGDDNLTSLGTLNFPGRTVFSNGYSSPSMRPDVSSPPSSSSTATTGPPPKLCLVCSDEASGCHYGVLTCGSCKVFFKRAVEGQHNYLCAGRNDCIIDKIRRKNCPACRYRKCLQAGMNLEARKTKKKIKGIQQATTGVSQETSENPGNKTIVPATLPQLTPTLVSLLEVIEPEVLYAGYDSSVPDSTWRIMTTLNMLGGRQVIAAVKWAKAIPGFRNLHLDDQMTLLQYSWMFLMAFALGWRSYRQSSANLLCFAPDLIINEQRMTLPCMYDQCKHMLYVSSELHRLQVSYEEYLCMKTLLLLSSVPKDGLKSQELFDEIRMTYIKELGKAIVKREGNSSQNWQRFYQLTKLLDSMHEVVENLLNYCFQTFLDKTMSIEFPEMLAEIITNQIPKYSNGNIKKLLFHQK
# [5] = biological target: Cytochrome P450 1A2 (Homo sapiens) (UniProt P05177); test: p450-cyp1a2 (AID 410; calls by dose curve; note: potency is the fitted concentration of half-maximal effect)
# Sequence of Cytochrome P450 1A2 (Homo sapiens) (P05177 whole entry, looked up): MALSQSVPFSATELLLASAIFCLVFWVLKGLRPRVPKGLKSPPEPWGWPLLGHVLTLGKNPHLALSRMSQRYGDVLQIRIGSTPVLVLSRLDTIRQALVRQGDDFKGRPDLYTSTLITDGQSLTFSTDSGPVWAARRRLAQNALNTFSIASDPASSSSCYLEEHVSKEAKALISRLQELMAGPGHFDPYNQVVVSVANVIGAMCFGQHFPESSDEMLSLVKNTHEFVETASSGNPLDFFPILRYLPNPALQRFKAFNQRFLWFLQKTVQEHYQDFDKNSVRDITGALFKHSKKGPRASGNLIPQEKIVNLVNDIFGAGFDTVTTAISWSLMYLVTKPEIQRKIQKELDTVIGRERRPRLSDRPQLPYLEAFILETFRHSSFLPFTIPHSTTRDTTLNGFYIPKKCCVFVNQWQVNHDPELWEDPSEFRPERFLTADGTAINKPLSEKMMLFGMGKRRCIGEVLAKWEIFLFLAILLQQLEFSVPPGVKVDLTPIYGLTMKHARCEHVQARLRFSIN
# How it was run: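 20nM CYP1A2 with 100uM Luciferin-ME (at Km) in 100mM KPO4; compound preincubated 10 min, NADPH regeneration added, 60 min at room temperature. Luciferin quantified by luminescence after detection reagent; normalized to 57 uM furafylline.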
# [6] = Cell Viability - BJ (AID 421; calls by dose curve;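 note: potency is the fitted concentration of half-maximal effect; cells exposed to compound for 40 hours at 37 °C before readout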); settings: BJ fibroblast viability, qHTS
# How it was run: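 Cytotoxicity in human BJ foreskin fibroblasts is scored as loss of cellular ATP after a 40-hour exposure, measured by luciferase luminescence. Controls are DMSO and 100 uM tamoxifen.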
# [7] = Cell Viability - Jurkat (AID 426;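 active = dose-dependent loss of cell ATP signal giving a full or clear fitted curve, ranked by lower potency value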; note: potency is the fitted concentration of half-maximal effect); settings: qHTS
# How it was run: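 Jurkat (Clone E6-1) cells, 5000/well in complete medium, exposed to compounds for 40 hr at 37C; intracellular ATP measured by CellTiter-Glo luminescence after 20 min at room temperature. AC50 from Hill fits.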
# [8] = Cell Viability - Hek293 (AID 427;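 active = compounds whose dose-response curve shows a full or clear partial loss of cell viability, called from curve shape rather than a numeric limit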;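 note: potency is the fitted concentration of half-maximal effect; cells exposed to compound for 40 hours at 37 °C before reading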); settings: qHTS
# How it was run: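 qHTS, human embryonic kidney (adenovirus-transformed) cells; 40 hr cpd, 37 °C; CellTiter-Glo ATP luminescence. Norm: DMSO = 0, 100 uM tamoxifen = 100% inhibition. Hill-fit AC50.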
# [9] = Cell Viability - HepG2 (AID 433; calls by dose curve;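 note: potency is the fitted concentration of half-maximal effect; potency for ATP loss meaning cytotoxicity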); settings: qHTS
# How it was run: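 HepG2 hepatocellular carcinoma cells (1500/well) were treated with compounds for 40 h at 37 °C in complete medium; intracellular ATP was read by CellTiter-Glo luminescence. Data were normalized to DMSO and 100 uM tamoxifen, and AC50 came from Hill fits.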
# [10] = Cell Viability - MRC5 (AID 434; calls by dose curve;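 note: potency is the fitted concentration of half-maximal effect; potency reflects cytotoxicity seen as loss of intracellular ATP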); settings: MRC5 lung fibroblast viability, qHTS
# How it was run: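 qHTS cytotoxicity in human lung fibroblast MRC5 cells; 40 hr treatment, 37 °C; cellular ATP by luciferase luminescence; DMSO = 0%, 100 uM tamoxifen = 100% inhibition; Hill-fit AC50.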
# [11] = Cell Viability - SK-N-SH (AID 435; calls by dose curve;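 note: potency is the fitted concentration of half-maximal effect; compound exposure lasted 40 h at 37 °C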); settings: SK-N-SH neuroblastoma cell viability qHTS
# How it was run: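 SK-N-SH human neuroblastoma cells (1500/well) were exposed to compounds in complete medium for 40 h at 37 °C, and intracellular ATP was then measured by CellTiter-Glo luminescence. AC50 was taken from Hill fits, normalized to DMSO and 100 uM tamoxifen.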
# [12] = biological target: Glucocorticoid receptor (Homo sapiens) (UniProt P04150); test: GR-EFC Redistribution (AID 451; calls by dose curve; note: potency is the fitted concentration of half-maximal effect); settings: CHO-K1 GR-EFC translocation, beta-gal luminescence, 2 h
# How it was run: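 Translocation of GR-ED fusion to nuclear EA restores b-gal, read by luminescence after 1 h room-temperature detection. Engineered CHO-K1 biosensor cells, 1,000/well, exposed 2 h at 37 C to titrations up to 46 uM final.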
# [13] = biological target: Mitogen-activated protein kinase 10 (Mus musculus) (UniProt Q61831); test: JNK3 AlphaScreen Assay (AID 530);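 note: kinase came from lysate of stimulated human HepG2 cells; signal reports phosphorylation of biotinylated GST-cJun 1-79 at Ser73 with 10 µM ATP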
# How it was run: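 Compound titrations were preincubated 15 minutes at room temperature with substrate, antibody and pre-activated JNK3-containing HepG2 lysate. Reactions were started with 10 uM ATP and stopped with EDTA-containing bead buffer for AlphaScreen detection.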
# [14] = Cell Viability - N2a (AID 540; active = well fitted curve in the direction sought with a large enough effect; an effect the other way counts as inactive or inconclusive; note: nearly all actives have a fitted effect of over 45% in size)
# How it was run: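 Mouse neuroblastoma N2a cells, 1500/well, exposed to compounds 40 h at 37 °C in complete medium. Viability measured as cellular ATP by CellTiter-Glo luminescence; AC50 from Hill fits of concentration-response.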
# [15] = Cell Viability - NIH 3T3 (AID 541; active = well fitted curve in the direction sought with a large enough effect; an effect the other way counts as inactive or inconclusive; note: nearly all actives have a fitted effect of over 25% in size); settings: NIH 3T3 cell viability, qHTS; activity change, negative = cytotoxicity: at 92.2 µM (top of the series)
# How it was run: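 Mouse NIH 3T3 fibroblasts, 1000 cells/well, rested 5 hr at 37 °C, then exposed to compound for 40 hr at 37 °C in complete medium. Viability read as intracellular ATP by CellTiter-Glo luminescence; AC50 from Hill-equation fits of concentration-response data.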
# [16] = Cell Viability - HUV-EC-C (AID 542; active = well fitted curve in the direction sought with a large enough effect; an effect the other way counts as inactive or inconclusive; note: nearly all actives have a fitted effect of over 35% in size)
# How it was run: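 HUV-EC-C human vascular endothelial cells, 1000/well, exposed to compound for 40 hr at 37 °C in complete medium. Intracellular ATP was read by CellTiter-Glo luminescence. AC50 came from Hill-equation fits of concentration-response data.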
# [17] = Cell Viability - H-4-II-E (AID 543; active = well fitted curve in the direction sought with a large enough effect; an effect the other way counts as inactive or inconclusive; note: nearly all actives have a fitted effect of over 35% in size)
# How it was run: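 Rat hepatoma H-4-II-E cells, 1500 per well, treated 40 h at 37 °C in complete medium. Cellular ATP read by CellTiter-Glo luminescence; AC50 from Hill fits of concentration-response.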
# [18] = Cell Viability - SH-SY5Y (AID 544; active = well fitted curve in the direction sought with a large enough effect; an effect the other way counts as inactive or inconclusive; note: nearly all actives have a fitted effect of over 55% in size); settings: SH-SY5Y neuroblastoma cell viability; viability change, negative = cytotoxic: at 92.2 µM (top of the series)
# How it was run: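 SH-SY5Y human neuroblastoma cells (1500/well) incubated 5 h, then compound-treated 40 h at 37 °C in complete medium. Viability read as intracellular ATP by CellTiter-Glo luminescence after 20 min; AC50 from Hill-equation fits of qHTS concentration-response.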
# [19] = Cell Viability - Renal Proximal Tubule (AID 545; active = well fitted curve in the direction sought with a large enough effect; an effect the other way counts as inactive or inconclusive; note: nearly all actives have a fitted effect of over 40% in size)
# How it was run: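 Primary rat renal proximal tubule cells (1000/well) were treated with compounds for 40 hr at 37 °C in complete medium. Intracellular ATP was measured by CellTiter-Glo luminescence, and AC50 values came from Hill-equation fits of concentration-response data.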
# [20] = biological target: Lysosomal acid glucosylceramidase (Homo sapiens) (UniProt P04062); test: Glucocerebrosidase-p2 (AID 348; in the data active = potency below about 10 µM; note: potency is the fitted concentration of half-maximal effect); settings: purified GBA, blue fluorogenic substrate, 40 min
# Sequence of Lysosomal acid glucosylceramidase (Homo sapiens) (P04062 whole entry, looked up): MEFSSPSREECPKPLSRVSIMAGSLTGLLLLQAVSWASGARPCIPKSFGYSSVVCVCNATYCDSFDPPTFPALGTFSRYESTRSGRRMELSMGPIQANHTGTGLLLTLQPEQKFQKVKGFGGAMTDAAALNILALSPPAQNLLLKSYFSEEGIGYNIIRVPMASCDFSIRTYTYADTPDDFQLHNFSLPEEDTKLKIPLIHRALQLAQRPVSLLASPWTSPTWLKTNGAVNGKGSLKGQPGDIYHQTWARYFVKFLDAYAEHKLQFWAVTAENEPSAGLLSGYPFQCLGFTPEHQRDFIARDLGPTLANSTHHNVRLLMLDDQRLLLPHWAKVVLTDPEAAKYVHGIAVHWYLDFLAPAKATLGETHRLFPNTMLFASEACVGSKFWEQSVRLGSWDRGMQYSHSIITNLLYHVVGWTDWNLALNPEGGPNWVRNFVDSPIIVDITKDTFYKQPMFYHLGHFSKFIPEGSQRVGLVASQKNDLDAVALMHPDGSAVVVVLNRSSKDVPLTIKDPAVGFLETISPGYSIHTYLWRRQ
# How it was run: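 Compounds titrated from 0.6 nM upwards against 0.2 nM enzyme in pH 5.9 citric acid/KH2PO4, taurocholate, tween-20; blue fluorogenic substrate 80 uM, 40 min room temperature, stopped and read Ex 365/Em 440 for AC50.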
# [21] = at 17.2 µM (top of the series) unless noted
smiles,measurement,setting,value
CC(=O)O[C@]1(C(C)=O)CC[C@H]2[C@@H]3C=C(C)C4=CC(=O)CC[C@]4(C)[C@H]3CC[C@@]21C,outcome,[1],inactive
same,"activity change, negative = inhibition",[2]; [21],-25.3%
same,outcome,[3],inactive
same,Potency,[4],0.00185 µM (active)
COc1ccc(C(=O)c2ccccc2)c(O)c1,outcome,[1],inactive
same,Potency,[5],1.58 µM (active)
same,Potency,[6],> 92 µM
same,Potency,[7],> 92 µM
same,Potency,[8],> 92 µM
same,Potency,[9],> 92 µM
same,Potency,[10],> 92 µM
same,Potency,[11],> 92 µM
same,"activity change, negative = inhibition",[2]; [21],-6.2%
same,outcome,[3],inactive
same,Potency,[4],> 20.6 µM
same,Potency,[12],> 20.6 µM
same,Potency,[13],inactive
same,Potency,[14],inactive
same,"activity change, negative = cytotoxicity",[15],-13.4%
same,outcome,[16],inactive
same,Potency,[17],inactive
same,"viability change, negative = cytotoxic",[18],-8.89%
same,outcome,[19],inactive
CCc1oc2ccccc2c1C(=O)c1cc(Br)c(O)c(Br)c1,Potency,[20],> 11.4 µM
same,Potency,[4],> 20.6 µM and > 46 µM
same,Potency,[12],> 20.6 µM and > 9.22 µM
same,Potency,[13],inactive
O=C(CCCN1CC=C(n2c(=O)[nH]c3ccccc32)CC1)c1ccc(F)cc1,outcome,[1],inactive
same,Potency,[5],inactive
same,"activity change, negative = inhibition",[2]; [21],-14.9%
same,outcome,[3],inactive
same,Potency,[4],> 20.6 µM
same,Potency,[12],> 20.6 µM
same,Potency,[13],inactive
NS(=O)(=O)c1cc(C(=O)O)cc(N2CCCC2)c1Oc1ccccc1,outcome,[1],inactive
same,Potency,[5],inactive
same,"activity change, negative = inhibition",[2]; [21],-7.88%
same,outcome,[3],inactive
same,Potency,[4],2.81 µM (active)
same,Potency,[12],> 20.6 µM
same,Potency,[13],inactive
COc1cc(C(=O)NCc2ccc(OCCN(C)C)cc2)cc(OC)c1OC,outcome,[1],inactive
same,Potency,[5],inactive
same,"activity change, negative = inhibition",[2]; [21],-15.8%
same,outcome,[3],inactive
same,Potency,[4],> 20.6 µM
same,Potency,[12],> 20.6 µM
same,Potency,[13],inactive
O=C1C(CCS(=O)c2ccccc2)C(=O)N(c2ccccc2)N1c1ccccc1 (stereo unspecified),outcome,[1],inactive
same,Potency,[5],inactive
same,"activity change, negative = inhibition",[2]; [21],-0.885% and -5.88%
same,outcome,[3],inactive
same,Potency,[4],> 20.6 µM
same,Potency,[12],> 20.6 µM
same,Potency,[13],inactive
CC(O)Cn1cnc2c1c(=O)n(C)c(=O)n2C (stereo unspecified),outcome,[1],inactive
same,"activity change, negative = inhibition",[2]; [21],10.8%
same,outcome,[3],inactive
CN1CCC[C@@H]1CCO[C@](C)(c1ccccc1)c1ccc(Cl)cc1,outcome,[1],inactive
same,Potency,[5],inactive
same,outcome,[3],inactive
same,Potency,[13],inactive
CCCCNc1ccc(C(=O)OCCOCCOCCOCCOCCOCCOCCOCCOCCOC)cc1,outcome,[1],inactive
same,Potency,[5],inactive
same,"activity change, negative = inhibition",[2]; [21],-6.05%
same,outcome,[3],inactive
same,Potency,[4],> 20.6 µM
same,Potency,[12],> 20.6 µM
same,Potency,[13],inactive
CCCCN1C[C@H](O)[C@@H](O)[C@H](O)[C@H]1CO,outcome,[1],inactive
same,"activity change, negative = inhibition",[2]; [21],14.7%
same,outcome,[3],inactive
same,Potency,[4],> 20.6 µM
Nc1ccc(S(=O)(=O)Nc2cnc3ccccc3n2)cc1,Potency,[20],> 11.4 µM
same,outcome,[1],inactive
same,Potency,[5],inactive
same,"activity change, negative = inhibition",[2]; at 7.69 µM (top of the series),-24.5%
same,"activity change, negative = inhibition",[2]; at 17.2 µM (top of the series),-5.07%
same,outcome,[3],inactive
same,Potency,[4],> 20.6 µM and > 46 µM
same,Potency,[12],> 20.6 µM and > 9.22 µM
same,Potency,[13],inactive
O=C1C(O)=C(O)C(=O)C(O)=C1O,outcome,[1],inactive
same,Potency,[5],inactive
same,"activity change, negative = inhibition",[2]; [21],-6.65%
same,outcome,[3],inactive
same,Potency,[4],> 20.6 µM
same,Potency,[12],> 20.6 µM
same,Potency,[13],inactive
CCOC(=O)c1ccc(N)cc1,outcome,[1],inactive
same,Potency,[5],2 µM (active)
same,"activity change, negative = inhibition",[2]; [21],-2.56%
same,outcome,[3],inactive
same,Potency,[4],> 20.6 µM
same,Potency,[12],> 20.6 µM
same,Potency,[13],inactive
COc1cc(N)c(Cl)cc1C(=O)NC1CCN(Cc2ccccc2)CC1,outcome,[1],inactive
same,Potency,[5],12.6 µM (active)
same,"activity change, negative = inhibition",[2]; [21],-14.7%
same,outcome,[3],inactive
same,Potency,[4],> 20.6 µM
same,Potency,[12],> 20.6 µM
same,Potency,[13],inactive
CC(C)(C)NC[C@H](O)COc1cccc2c1CCCC2=O,outcome,[1],inactive
same,Potency,[5],inactive
same,"activity change, negative = inhibition",[2]; [21],-6.3% and -2.31%
same,outcome,[3],inactive
same,Potency,[4],> 20.6 µM
same,Potency,[12],> 20.6 µM
same,Potency,[13],inactive
CCc1cc(Cl)c(OC)c(C(=O)NC[C@@H]2CCCN2CC)c1O,outcome,[1],inactive
same,Potency,[5],3.98 µM (active)
same,outcome,[3],inactive
same,Potency,[4],> 20.6 µM
same,Potency,[12],> 20.6 µM
same,Potency,[13],inactive
CC(=O)O[C@]1(C(C)=O)CC[C@H]2[C@@H]3C=C(Cl)C4=CC(=O)CC[C@]4(C)[C@H]3CC[C@@]21C,outcome,[1],inactive
same,"activity change, negative = inhibition",[2]; [21],-29%
same,outcome,[3],inactive
CCCc1ncc(C[n+]2ccccc2C)c(N)n1,outcome,[1],inactive
same,Potency,[5],inactive
same,"activity change, negative = inhibition",[2]; [21],-11.4%
same,outcome,[3],inactive
same,Potency,[4],> 20.6 µM
same,Potency,[12],> 20.6 µM
same,Potency,[13],inactive
